Sm TGR inh – S. mansoni TGR enzyme inhibition. Q962Y6. purified TGR, DTNB reduction, TNB absorbance 405 nm. Potency, µM (series often up to 114 µM), without a hit: top-dose activity change, negative = inhibition, usual class: inhibitors. hit rate 3% among 360,000. AID 485364; also: % is scaled to controls: 0 for no effect and ±100 for the full control effect; nearly all actives have a fitted effect of over 60% in size
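First, TGR (20 nM dispensed) and NADPH were mixed with compound. Second, a 15 min room-temperature incubation followed. Third, further NADPH and then DTNB were added to start the reaction. Finally, TNB absorbance was monitored kinetically.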
NS1 inh – influenza NS1 inhibition; Potency, µM (doses to about 46.1 µM), for the others: at the top dose activity, positive = more growth; hit rate 0.4% among 270,000; AID 2326; calls by dose curve; also: actives are rising curves; nearly all actives have a fitted effect of over 50% in size
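Read-out: OD600 growth recovery of NS1-expressing budding yeast. Cells grown overnight at 30C in -URA glucose medium, washed, resuspended and diluted 1:100 in 2% galactose assay medium, pH 6.0. Same strain lacking NS1 served as positive control.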
AMA1 RON2 block – AMA1-RON2 (P. falciparum) interaction inhibition | AlphaScreen AMA1-biotinylated RON2 peptide binding | Potency, µM (titrated, usually from 58.2 µM), inactives show at the top dose activity change, negative = inhibition, most hits filed as inhibitors | hit rate 0.2% among 360,000 | AID 720542;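 also: 0% = vehicle wells and -100% = peptide control; nearly all actives have a fitted effect of over 45% in size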
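AMA1 (3D7) with his tag at 25 nM final met compounds first, then biotinylated RON2 peptide at 25 nM; detection used donor plus acceptor beads, 10 µg/mL apiece, read by AlphaScreen after 30 min at room temperature.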
Pf growth 48h – inhibits P. falciparum growth in the first generation, 48 h. AID 504832. Potency, µM (series often up to 28.7 µM), for the others: at the top dose activity change, negative = inhibition, actives largely listed as inhibitors. P. falciparum luciferase growth in erythrocytes, 48 h. hit rate 5.9% among 310,000; also: % is scaled to controls: 0 for no effect and ±100 for the full control effect
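First compound was added to culture medium, then infected red cells at 0.1% parasitemia and 2% hematocrit (final). After incubation at 37 C under 5% CO2, luciferase detection reagent was dispensed and light output recorded.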
Pf growth 96h – P. falciparum growth inhibition at 96 hour, primary screen for plastid delayed-death inhibitors. AID 504834. Potency, µM (titrated, usually from 28.7 µM), for inactives: top-dose activity change, negative = inhibition, most hits filed as inhibitors. P. falciparum luciferase reporter growth, 96 h. hit rate 6.9% among 320,000; also: % is scaled to controls: 0 for no effect and ±100 for the full control effect
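Luminescence readout: decreased luciferase signal marks inhibited growth of reporter-expressing P. falciparum in infected red cells (2% hematocrit, 0.05% parasitemia final), exposed to compound two generations (96 h, 37 C, 5% CO2).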
Active calls of the source: *; i = inactive; ? = inconclusive; nt = not tested or not shown; [ ] = remark or other dose. Only some compounds are listed: those with a hit (about 11% of all), similar ones and a draw of the others. Unless noted, calls follow the shape of the dose curve; as a rule, active = well fitted curve in the direction sought with a large enough effect; inconclusive = small, poorly fitted or top-dose-only effect, or another doubt; inactive = no such curve, though single readings can be large; an effect the other way counts as inactive or inconclusive. Potency is read from the fitted curve at half-maximal effect.

SMILES	Sm TGR inh	NS1 inh	AMA1 RON2 block	Pf growth 48h	Pf growth 96h
O=C(Nc1ccc(F)cc1)c1ccccc1Oc1ccc(C(F)(F)F)cc1[N+](=O)[O-]	2%	-34%	-21%	10µM*	-99%
C/C(=N\NC(=O)c1ccccc1)c1ccccc1F	-1%	-6%	4%	424%	408%
O=C1/C(=C/c2cccnc2)SC(=S)N1Nc1ccccc1	2µM*	0%	4%	?	?
CO[C@H]1C[C@@H]2CC[C@@H](C)[C@@](O)(O2)C(=O)C(=O)N2CCCC[C@H]2C(=O)O[C@H]([C@H](C)C[C@@H]2CC[C@@H](OCCO)[C@H](OC)C2)CC(=O)[C@H](C)/C=C(\C)[C@@H](O)[C@@H](OC)C(=O)[C@H](C)C[C@H](C)/C=C/C=C/C=C/1C	nt	nt	nt	1.5µM*	2.1µM*
Fc1cccc(/C=N/Nc2nncc3ccccc23)c1	?	-8%	-4%	nt	261%
COc1ccc(-[n+]2c(-c3ccccc3)cc(-c3ccccc3)cc2-c2ccccc2)cc1	-16%	nt	5%	0.83µM*	0.29µM*
CCCCN1C(=O)C(=O)N(CC(=O)N2CCc3ccccc32)C1=O	-6%	nt	-14%	-12%	-9%
COc1cc(NC(=S)Nc2cccc(Cl)c2Cl)c(OC)cc1Cl	0%	14%	45%	?	2.9µM*
Cn1c(=O)c2c(nc(CN3CCN(C(=O)c4ccco4)CC3)n2CCCO)n(C)c1=O	-13%	13%	-9%	15%	?
CCOc1ccccc1NC(=O)/C=C/c1ccc(S(=O)(=O)N2CCOCC2)cc1	4%	nt	4%	4.7µM*	4.7µM*
C/C(=N\NC1=NCCN1)c1ccc(Cl)cc1	14%	-6%	0%	?	2.3µM*
COc1ccc(-c2cc(C(=O)N/N=C/c3ccc(OC)c(COCC(F)(F)C(F)F)c3)c3ccccc3n2)c(OC)c1	1%	?	5%	1.5µM*	6.6µM*
CC(Sc1nc(-c2ccccc2)cc(C(F)(F)F)n1)C(=O)N1CCCC1 (centres undefined)	-8%	4%	5%	3%	?
COc1ccccc1N(CC(=O)NC1CCCC1)S(=O)(=O)c1cccc(C(F)(F)F)c1	1%	nt	18%	13µM*	?
Cc1ccc(S(=O)(=O)N2[C@@H](c3ccc4c(c3)OCO4)C(C(=O)O)=C[C@H]2CC2CCCC2)cc1	nt	nt	16%	nt	nt
CCn1c(C)c(C)c2cc(C(=O)Nc3cccc(Cl)c3)ccc21	-31%	17%	-12%	?	15µM*
O=C(O)/C=C/C(=O)NCc1csc2ccccc12	-23%	-3%	1%	14%	5%
COc1ccc(NC(=O)Cn2c(=O)c3ccccc3n3nncc23)c(OC)c1	-8%	nt	nt	nt	nt
Clc1ccc2c(c1)N(CCCN1CCCC13CCCCC3)c1ccccc1S2	nt	-8%	nt	nt	nt
COCC(C)OC(=O)c1c(N)n(-c2ccc(OC)c(OC)c2)c2nc3ccccc3nc12 (centres undefined)	14%	1%	11%	23%	-2%
COc1ccc2c(c1)c1c(c(=O)n(-c3ccccc3C)c(=O)n1CC(=O)Nc1c(C)cccc1C)n2C	2%	nt	nt	nt	nt
CCSc1nn(CC(=O)Nc2cccc(CC)c2)c(N)c1S(=O)(=O)c1ccccc1	2%	nt	nt	nt	nt
CCc1nn2c(=O)cc(COC(=O)c3cccc(NC(=O)c4ccccc4Cl)c3)nc2s1	1%	nt	nt	nt	nt
Cc1ccc2cccnc2c1NC(=S)NC(=O)c1ccccc1	35µM*	-2%	41%	?	?
Cc1cc2ccccc2n1CCNC(=O)c1ccc(S(=O)(=O)N2CCOCC2)cc1	?	10%	-16%	4.1µM*	0%
SMILES	Sm TGR inh	NS1 inh	AMA1 RON2 block	Pf growth 48h	Pf growth 96h
COc1ccccc1NS(=O)(=O)c1cccc(NC(=O)Nc2ccc(Cl)cc2)c1	-1%	5%	-8%	?	10µM*
Cc1ccccc1C(=O)Nc1nc2nc(C)c(C)c(=O)n2[nH]1	1%	nt	nt	nt	nt
CCCN1C(=O)S/C(=C/c2ccc(N3CCOCC3)o2)C1=O	1.4µM*	-33%	-6%	47%	41%
CCCS(=O)(=O)c1c(S(=O)(=O)CCC)c2c3ccccc3ccn2c1C(=O)OC	?	27%	0%	12µM*	45%
Fc1ccc(-c2nc3cnccn3c2NC2CCCC2)cc1	-4%	-2%	16%	-22%	18%
O=c1[nH]c(C2CCN(S(=O)(=O)c3ccc(C(F)(F)F)cc3)CC2)nc2c1nnn2Cc1ccc(F)cc1	2%	?	-9%	12µM*	38%
O=C(CCN1CCN(CCO)CC1)N1c2ccccc2Sc2ccc(C(F)(F)F)cc21	-14%	-2%	-2%	?	?
CCN(CC)C(=O)c1cc(-c2ccc(Cl)cc2)on1	-7%	nt	nt	nt	nt
Cc1[nH]c2c(ccc3ccccc32)c1C1C(CCN)C1(C)C (centres undefined)	7%	3%	1%	10µM*	nt
Cc1cc(N/N=C/c2ccccc2Cl)nc(NCc2ccccc2)n1	2%	-25%	-21%	1.5µM*	?
CC1(C)C[C@@H]2C[C@@](C)(CN2C(=O)c2ccccc2)C1	1%	-8%	3%	0%	47%
CC(O)[C@@H](O)[C@H]1CNc2nc(N)[nH]c(=O)c2N1 (some centres undefined)	nt	-1%	nt	nt	nt
C=CCn1cc(/C=C/c2cc[n+](C)cc2)c2ccccc21	0%	-3%	-7%	?	i
O=C(C[n+]1ccccc1)N1c2ccccc2Sc2ccccc21	28µM*	2%	-7%	?	4%
CP(=O)(Nc1ccc(Cl)cc1)c1nc2c(s1)CCCC2 (centres undefined)	22µM*	0%	-4%	72%	31%
COc1ccc(C2C3C=CCC(c4cccc(-c5ccc(C)cc5)c4)C3C(=O)N2Cc2ccccc2)cc1Cl (centres undefined)	-9%	-12%	-8%	12µM*	?
COc1ccc(/C=C/C(=O)Nc2cccc(F)c2)cc1S(=O)(=O)N1CCOCC1	2%	nt	2%	?	6.6µM*
CC(=O)Nc1ccc(S(=O)(=O)NCc2ccc(C(=O)NCc3ccc(Cl)cc3)cc2)cc1	2%	-1%	-11%	nt	?
CC1(C)C2CCC1(C)C(NC(=O)/C=C/c1ccccc1)C2 (centres undefined)	6%	nt	15%	7.4µM*	-26%
CC(C)(C)NC(=S)N1CCn2cccc2C1c1cccnc1 (centres undefined)	-24%	nt	3%	4%	9.3µM*
CC(=O)C1=C(C)OC(N)=C(C#N)C1c1ccncc1 (centres undefined)	43%	9%	35%	-18%	-23%
